About 2,000 (36%) of roughly 5,500 compounds were called active. Not shown: some 18% with an inconclusive outcome. Cut-off read from the data, not from the text of the source: active = normalized growth mostly below about 0.91 (no sharp cut-off); inconclusive = no clear call, values can overlap the other calls; inactive = mostly above about 0.92. The list shows a part of the results.
Test: chemical genetic growth profiling, strain panel (AID 1159580);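 note: tested at 20 µM; growth read once vehicle control cultures reached saturation at 30 °C; 1 = growth at the plate median or of vehicle wells; lower values mean less growth of the strain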
Conditions: S. cerevisiae deletion strains, growth OD

Measured: normalized growth

COC(=O)c1cc(I)c(OC(C)=O)c(I)c1
active: locus YLR113W, strain HOG1, hits give low values 0.745
inactive: locus YAR019C, strain CDC15, hits give low values 0.952 | locus YBL105C, strain PKC1, hits give low values 0.958 | locus YBR135W, strain CKS1, hits give low values 0.944 | locus YBR136W, strain MEC1, hits give low values 0.958 | locus YBR160W, strain CDC28, hits give low values 0.959 | locus YDL017W, strain CDC7, hits give low values 0.961 | locus YDL028C, strain MPS1, hits give low values 0.961 | locus YDL101C, strain DUN1, hits give low values 0.935 | locus YDL108W, strain KIN28, hits give low values 0.955 | locus YDL132W, strain cdc53, hits give low values 0.939 | locus YDL214C, strain PRR2, hits give low values 0.929 | locus YDR052C, strain DBF4, hits give low values 0.967 | locus YDR054C, strain cdc34, hits give low values 0.939 | locus YDR226W, strain ADK1, hits give low values 0.951 | locus YDR477W, strain SNF1, hits give low values 0.955 | locus YER123W, strain YCK3, hits give low values 0.905 | locus YER133W, strain GLC7, hits give low values 0.945 | locus YFL009W, strain cdc4, hits give low values 0.952 | locus YFL029C, strain CAK1, hits give low values 0.947 | locus YFR003C, strain YPI1, hits give low values 0.956 | locus YFR019W, strain FAB1, hits give low values 0.94 | locus YFR028C, strain CDC14, hits give low values 0.95 | locus YGR040W, strain KSS1, hits give low values 0.953 | locus YGR052W, strain FMP48, hits give low values 0.967 | locus YGR092W, strain DBF2, hits give low values 0.9 | locus YHR030C, strain SLT2, hits give low values 0.916 | locus YHR079C, strain IRE1, hits give low values 0.973 | locus YHR082C, strain KSP1, hits give low values 0.98 | locus YHR205W, strain SCH9, hits give low values 0.864 | locus YIL147C, strain SLN1, hits give low values 0.966 | locus YJL095W, strain BCK1, hits give low values 0.934 | locus YJL128C, strain PBS2, hits give low values 0.856 | locus YJL157C, strain FAR1, hits give low values 0.945 | locus YJR016C, strain ILV3, hits give low values 0.959 | locus YJR066W, strain TOR1 (second series), hits give low values 0.943 | locus YJR066W, strain TOR1, hits give low values 1.01 | locus YKL048C, strain ELM1, hits give low values 0.913 | locus YKL067W, strain YNK1, hits give low values 0.91 | locus YKL101W, strain HSL1, hits give low values 0.902 | locus YKL193C, strain SDS22, hits give low values 0.942 | locus YKL203C, strain TOR2, hits give low values 1.02 | locus YLR133W, strain CKI1, hits give low values 0.949 | locus YLR403W, strain SFP1, hits give low values 0.935 | locus YML070W, strain DAK1, hits give low values 0.897 | locus YMR001C, strain CDC5, hits give low values 0.947 | locus YMR205C, strain PFK2 (second series), hits give low values 0.925 | locus YMR277W, strain FCP1, hits give low values 0.948 | locus YNL006W, strain LST8, hits give low values 0.951 | locus YNL020C, strain ARK1, hits give low values 0.939 | locus YNL161W, strain CBK1, hits give low values 0.961 | locus YNL183C, strain NPR1, hits give low values 0.958 | locus YNL207W, strain RIO2, hits give low values 0.957 | locus YNL222W, strain SSU72, hits give low values 0.94 | locus YNL307C, strain MCK1 (second series), hits give low values 0.918 | locus YOL078W, strain AVO1, hits give low values 0.952 | locus YOL136C, strain PFK27, hits give low values 0.926 | locus YOR061W, strain CKA2, hits give low values 0.937 | locus YOR119C, strain RIO1, hits give low values 0.991 | locus YOR231W, strain MKK1, hits give low values 0.942 | locus YOR329C, strain SCD5, hits give low values 0.963 | locus YPL031C, strain PHO85, hits give low values 0.949 | locus YPL153C, strain RAD53, hits give low values 0.936 | locus YPL204W, strain HRR25, hits give low values 0.946 | locus YPL209C, strain IPL1, hits give low values 0.95 | locus YPL256C, strain CLN2, hits give low values 0.898 | locus YPR025C, strain CCL1, hits give low values 0.953 | locus YPR106W, strain ISR1, hits give low values 0.92 | locus YPR111W, strain DBF20, hits give low values 0.926 | strain NNK1, hits give low values 0.921 | strain TSCII, hits give low values 0.948

Source: PubChem BioAssay AID1159580 (chemical genetic matrix, 2015)
